Results published in the supplement of paper PMC7411054.
Structures can show the parent of a compound that is named as a salt.

Assays:
Conditions in all cases: treatment time: 24 h
[1] = test system: A549-ACTB-RAB5A; assay: lowest phenotypically active concentration; higher = less potent
In short: (§1)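 The reporter lines, fifteen in total and built by gene editing in A549, HepG2 and WPMY1 cells, used BFP for segmentation alongside GFP and RFP/FusionRed markers. Each was treated at 0.3, 1, 3 or 9 µM for 24 h in four wells and then imaged live, with live-cell features normalised to solvent control wells. Deviation meant ≥3 of 4 wells beyond the 95th percentile of control Euclidean distances; reproducibility meant a median replicate Pearson correlation above the 95th percentile of non-replicates. Only conditions meeting both were scored as phenotypically active.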

[2] = test system: A549-CANX-COX4; assay: as above
In short: as §1

[3] = test system: A549-GM130-SQSTM1; assay: as above
In short: as §1

[4] = test system: A549-TP53BP1-CLTA; assay: as above
In short: as §1

[5] = test system: A549-TUBA1B-RELA; assay: as above
In short: as §1

[6] = test system: A549-ACTB-RAB5A; assay: phenotypically active (imaging signature differs from DMSO and reproducible) at any of 0.3-9 uM (binary (1 = active, 0 = inactive)); higher = active
In short: as §1

[7] = test system: A549-CANX-COX4; assay: as above
In short: as §1

[8] = test system: A549-GM130-SQSTM1; assay: as above
In short: as §1

[9] = test system: A549-TP53BP1-CLTA; assay: as above
In short: as §1

[10] = test system: A549-TUBA1B-RELA; assay: as above
In short: as §1

[11] = test system: HepG2-ACTB-RAB5A; assay: as above
In short: as §1

[12] = test system: HepG2-CANX-COX4; assay: as above
In short: as §1

[13] = test system: HepG2-GM130-SQSTM1; assay: as above
In short: as §1

[14] = test system: HepG2-TP53BP1-CLTA; assay: as above
In short: as §1

[15] = test system: HepG2-TUBA1B-RELA; assay: as above
In short: as §1

[16] = test system: WPMY1-ACTB-RAB5A; assay: as above
In short: as §1

[17] = test system: WPMY1-CANX-COX4; assay: as above
In short: as §1

[18] = test system: WPMY1-GM130-SQSTM1; assay: as above
In short: as §1

[19] = test system: WPMY1-TP53BP1-CLTA; assay: as above
In short: as §1

[20] = test system: WPMY1-TUBA1B-RELA; assay: as above
In short: as §1

O=C(NC(NC(=S)Nc1ccc(F)c([N+](=O)[O-])c1)C(Cl)(Cl)Cl)C(c1ccccc1)c1ccccc1 (stereo unspecified)
9 µM: lowest phenotypically active concentration [2] | lowest phenotypically active concentration [4] | lowest phenotypically active concentration [5]
3 µM: lowest phenotypically active concentration [1] | lowest phenotypically active concentration [3]
active: phenotypically active [6] 1 | phenotypically active [7] 1 | phenotypically active [8] 1 | phenotypically active [9] 1 | phenotypically active [10] 1 | phenotypically active [11] 1 | phenotypically active [12] 1 | phenotypically active [13] 1 | phenotypically active [14] 1 | phenotypically active [15] 1 | phenotypically active [16] 1 | phenotypically active [17] 1 | phenotypically active [18] 1 | phenotypically active [19] 1 | phenotypically active [20] 1

CC(=O)OCC(=O)[C@@]12OC3(CCCC3)O[C@@H]1C[C@H]1[C@@H]3CCC4=CC(=O)C=C[C@]4(C)[C@@]3(F)[C@@H](O)C[C@@]12C [amcinonide]
inactive: phenotypically active [11] 0 | phenotypically active [12] 0 | phenotypically active [13] 0 | phenotypically active [14] 0 | phenotypically active [15] 0 | phenotypically active [16] 0 | phenotypically active [17] 0 | phenotypically active [18] 0 | phenotypically active [19] 0 | phenotypically active [20] 0
≤ 0.3 µM: lowest phenotypically active concentration [1] | lowest phenotypically active concentration [2] | lowest phenotypically active concentration [3] | lowest phenotypically active concentration [4] | lowest phenotypically active concentration [5]
active: phenotypically active [6] 1 | phenotypically active [7] 1 | phenotypically active [8] 1 | phenotypically active [9] 1 | phenotypically active [10] 1

COc1nc(N)nc2c1ncn2[C@@H]1O[C@H](CO)[C@@H](O)[C@@H]1O [Nelarabine]
inactive: phenotypically active [7] 0 | phenotypically active [8] 0 | phenotypically active [9] 0 | phenotypically active [10] 0 | phenotypically active [11] 0 | phenotypically active [12] 0 | phenotypically active [13] 0 | phenotypically active [14] 0 | phenotypically active [15] 0 | phenotypically active [16] 0 | phenotypically active [17] 0 | phenotypically active [18] 0 | phenotypically active [19] 0 | phenotypically active [20] 0
active: phenotypically active [6] 1
9 µM: lowest phenotypically active concentration [1]

CC(=O)[C@@]1(O)CC[C@H]2[C@@H]3C[C@H](C)C4=CC(=O)C=C[C@]4(C)[C@@]3(F)[C@@H](O)C[C@@]21C [fluorometholone]
active: phenotypically active [6] 1 | phenotypically active [7] 1 | phenotypically active [8] 1 | phenotypically active [9] 1 | phenotypically active [10] 1
inactive: phenotypically active [11] 0 | phenotypically active [12] 0 | phenotypically active [13] 0 | phenotypically active [14] 0 | phenotypically active [15] 0 | phenotypically active [16] 0 | phenotypically active [17] 0 | phenotypically active [18] 0 | phenotypically active [19] 0 | phenotypically active [20] 0
≤ 0.3 µM: lowest phenotypically active concentration [1] | lowest phenotypically active concentration [2] | lowest phenotypically active concentration [3] | lowest phenotypically active concentration [4] | lowest phenotypically active concentration [5]

CCCCCCCCCN1C[C@H](O)[C@@H](O)[C@H](O)[C@H]1CO [N-Nonyldeoxynojirimycin]
inactive: phenotypically active [6] 0 | phenotypically active [7] 0 | phenotypically active [8] 0 | phenotypically active [9] 0 | phenotypically active [10] 0 | phenotypically active [11] 0 | phenotypically active [12] 0 | phenotypically active [13] 0 | phenotypically active [14] 0 | phenotypically active [15] 0 | phenotypically active [16] 0 | phenotypically active [17] 0 | phenotypically active [18] 0 | phenotypically active [19] 0 | phenotypically active [20] 0

C[C@H]1C[C@@H]2[C@H]([C@@H](O)C[C@@]3(C)[C@H]2CC[C@]3(O)C(=O)CO)[C@@]2(C)C=CC(=O)C=C12 [methylprednisolone]
inactive: phenotypically active [11] 0 | phenotypically active [12] 0 | phenotypically active [13] 0 | phenotypically active [14] 0 | phenotypically active [15] 0 | phenotypically active [16] 0 | phenotypically active [17] 0 | phenotypically active [18] 0 | phenotypically active [19] 0 | phenotypically active [20] 0
≤ 0.3 µM: lowest phenotypically active concentration [1] | lowest phenotypically active concentration [2] | lowest phenotypically active concentration [3] | lowest phenotypically active concentration [4] | lowest phenotypically active concentration [5]
active: phenotypically active [6] 1 | phenotypically active [7] 1 | phenotypically active [8] 1 | phenotypically active [9] 1 | phenotypically active [10] 1

C[C@]12CCC(=O)C=C1CC[C@@H]1[C@@H]2[C@@H](O)C[C@@]2(C)[C@H]1CC[C@]2(O)C(=O)CO [hydrocortisone]
inactive: phenotypically active [11] 0 | phenotypically active [12] 0 | phenotypically active [13] 0 | phenotypically active [14] 0 | phenotypically active [15] 0 | phenotypically active [16] 0 | phenotypically active [17] 0 | phenotypically active [18] 0 | phenotypically active [19] 0 | phenotypically active [20] 0
active: phenotypically active [6] 1 | phenotypically active [7] 1 | phenotypically active [8] 1 | phenotypically active [9] 1 | phenotypically active [10] 1
≤ 0.3 µM: lowest phenotypically active concentration [1] | lowest phenotypically active concentration [2] | lowest phenotypically active concentration [3] | lowest phenotypically active concentration [4] | lowest phenotypically active concentration [5]

FC(F)(F)c1ccc(/C=C/c2nc(COc3ccc(CCCCn4ccnn4)cc3)co2)cc1
inactive: phenotypically active [16] 0 | phenotypically active [17] 0 | phenotypically active [18] 0 | phenotypically active [19] 0 | phenotypically active [20] 0
≤ 0.3 µM: lowest phenotypically active concentration [1] | lowest phenotypically active concentration [2] | lowest phenotypically active concentration [3] | lowest phenotypically active concentration [4] | lowest phenotypically active concentration [5]
active: phenotypically active [6] 1 | phenotypically active [7] 1 | phenotypically active [8] 1 | phenotypically active [9] 1 | phenotypically active [10] 1 | phenotypically active [11] 1 | phenotypically active [12] 1 | phenotypically active [13] 1 | phenotypically active [14] 1 | phenotypically active [15] 1

OC[C@H]1NC[C@@H](O)[C@@H](O)[C@@H]1O [1-Deoxymannojirimycin hydrochloride]
inactive: phenotypically active [6] 0 | phenotypically active [7] 0 | phenotypically active [8] 0 | phenotypically active [9] 0 | phenotypically active [10] 0 | phenotypically active [11] 0 | phenotypically active [12] 0 | phenotypically active [13] 0 | phenotypically active [14] 0 | phenotypically active [15] 0 | phenotypically active [16] 0 | phenotypically active [17] 0 | phenotypically active [18] 0 | phenotypically active [19] 0 | phenotypically active [20] 0

CC1(C)O[C@@H]2C[C@H]3[C@@H]4C[C@H](F)C5=CC(=O)CC[C@]5(C)[C@H]4[C@@H](O)C[C@]3(C)[C@]2(C(=O)CO)O1 [flurandrenolide]
active: phenotypically active [6] 1 | phenotypically active [7] 1 | phenotypically active [8] 1 | phenotypically active [9] 1 | phenotypically active [10] 1
≤ 0.3 µM: lowest phenotypically active concentration [1] | lowest phenotypically active concentration [2] | lowest phenotypically active concentration [3] | lowest phenotypically active concentration [4] | lowest phenotypically active concentration [5]
inactive: phenotypically active [11] 0 | phenotypically active [12] 0 | phenotypically active [13] 0 | phenotypically active [14] 0 | phenotypically active [15] 0 | phenotypically active [16] 0 | phenotypically active [17] 0 | phenotypically active [18] 0 | phenotypically active [19] 0 | phenotypically active [20] 0
